# Numbering of substitutions follows the chain as printed.
# Tests used:
# Experiment in all cases: yeast three-hybrid, YBZ-1, SC-Leu-His + 0.5 mM 3-AT, 4 days
# Conditions in all cases: tags: N-Gal4 AD-HA kept; label: inside an RPR1-promoter hybrid RNA with tandem MS2 sites; ssRNA
# PUM1 PUF domain R5-RFS = PUM1 PUF domain R5-RFS (Homo sapiens, UniProt Q14671 828-1176, C1007R;R1008F;Q1011S)
# How it was run: (§1)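 Sequencing with Illumina followed PCR amplification of the repeat regions from transformants grown four days on SC-Leu (input) or SC-Leu-His + 0.5 mM 3-AT (selection). The transformants were strain YBZ-1 with a LexA–MS2 coat fusion and a HIS3 reporter, carrying Pumilio-1 PUF domain libraries and matching RNA elements. The interaction score is the log change in variant frequency from input to selection, computed in log2 with a pseudocount of 1 for absent variants.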
# PUM1 PUF domain R7-RMR = PUM1 PUF domain R7-RMR (Homo sapiens, UniProt Q14671 828-1176, S1079R;N1080M;E1083R)
# How it was run: as §1
# PUM1 PUF domain R1-NFH = PUM1 PUF domain R1-NFH (Homo sapiens, UniProt Q14671 828-1176, S863N;R864F;Q867H)
# How it was run: as §1
# PUM1 PUF domain R1-YIR = PUM1 PUF domain R1-YIR (Homo sapiens, UniProt Q14671 828-1176, S863Y;R864I;Q867R)
# How it was run: as §1
# PUM1 PUF domain R6-KWV = target: T1, PUM1 PUF domain R6-KWV (Homo sapiens, UniProt Q14671 828-1176, N1043K;Y1044W;Q1047V)
# T1 sequence: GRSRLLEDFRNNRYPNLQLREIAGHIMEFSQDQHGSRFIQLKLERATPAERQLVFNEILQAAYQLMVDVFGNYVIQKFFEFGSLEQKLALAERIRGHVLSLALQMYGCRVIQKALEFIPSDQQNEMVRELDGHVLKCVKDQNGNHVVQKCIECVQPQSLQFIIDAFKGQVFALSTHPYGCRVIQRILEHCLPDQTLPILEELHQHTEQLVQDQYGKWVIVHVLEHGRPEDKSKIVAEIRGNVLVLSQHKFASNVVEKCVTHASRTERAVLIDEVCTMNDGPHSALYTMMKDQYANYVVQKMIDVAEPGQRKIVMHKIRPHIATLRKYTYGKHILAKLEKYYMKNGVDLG
# How it was run: as §1
# PUM1 PUF domain R6-HFT = target: T2, PUM1 PUF domain R6-HFT (Homo sapiens, UniProt Q14671 828-1176, N1043H;Y1044F;Q1047T)
# T2 sequence: T1 sequence with K216H, W217F, V220T
# How it was run: as §1
# PUM1 PUF domain R6-SFC = target: T3, PUM1 PUF domain R6-SFC (Homo sapiens, UniProt Q14671 828-1176, N1043S;Y1044F;Q1047C)
# T3 sequence: T1 sequence with K216S, W217F, V220C
# How it was run: as §1
# PUM1 PUF domain R3-GCR = PUM1 PUF domain R3-GCR (Homo sapiens, UniProt Q14671 828-1176, C935G;R936C;Q939R)
# How it was run: as §1
# PUM1 PUF domain R4-ANG = PUM1 PUF domain R4-ANG (Homo sapiens, UniProt Q14671 828-1176, N971A;H972N;Q975G)
# How it was run: as §1
# PUM1 PUF domain R8-RHQ = PUM1 PUF domain R8-RHQ (Homo sapiens, UniProt Q14671 828-1176, N1122R;Y1123H)
# How it was run: as §1
# PUM1 PUF domain R1-SGD = PUM1 PUF domain R1-SGD (Homo sapiens, UniProt Q14671 828-1176, R864G;Q867D)
# How it was run: as §1
# PUM1 PUF domain R5-FHG = PUM1 PUF domain R5-FHG (Homo sapiens, UniProt Q14671 828-1176, C1007F;R1008H;Q1011G)
# How it was run: as §1
# PUM1 PUF domain R5-FNS = PUM1 PUF domain R5-FNS (Homo sapiens, UniProt Q14671 828-1176, C1007F;R1008N;Q1011S)
# How it was run: as §1
# PUM1 PUF domain R5-RNA = PUM1 PUF domain R5-RNA (Homo sapiens, UniProt Q14671 828-1176, C1007R;R1008N;Q1011A)
# How it was run: as §1
# PUM1 PUF domain R1-KQR = PUM1 PUF domain R1-KQR (Homo sapiens, UniProt Q14671 828-1176, S863K;R864Q;Q867R)
# How it was run: as §1
# PUM1 PUF domain R7-RTC = PUM1 PUF domain R7-RTC (Homo sapiens, UniProt Q14671 828-1176, S1079R;N1080T;E1083C)
# How it was run: as §1
# PUM1 PUF domain R5-RQE = PUM1 PUF domain R5-RQE (Homo sapiens, UniProt Q14671 828-1176, C1007R;R1008Q;Q1011E)
# How it was run: as §1
# PUM1 PUF domain R4-GYV = PUM1 PUF domain R4-GYV (Homo sapiens, UniProt Q14671 828-1176, N971G;H972Y;Q975V)
# How it was run: as §1
# PUM1 PUF domain R8-LHK = PUM1 PUF domain R8-LHK (Homo sapiens, UniProt Q14671 828-1176, N1122L;Y1123H;Q1126K)
# How it was run: as §1
# PUM1 PUF domain R3-RNG = PUM1 PUF domain R3-RNG (Homo sapiens, UniProt Q14671 828-1176, C935R;R936N;Q939G)
# How it was run: as §1
sequence,measurement,setting,value
GGCUAGAACUAGUGGAUCCCCCGGCGCCCGGCGGCUCGAGCCCGGGUAAGUGUGAAUAGUCUGCAUGCCGCCGGGCGCCAUGCCUGCAGGUCGACUCUAGAAAACAUG,binding signal,PUM1 PUF domain R5-RFS,1.78 log2 enrichment (interaction score)
GGCUAGAACUAGUGGAUCCCCCGGCGCCCGGCGGCUCGAGCCCGGGUAAGUCUAAAUAGUCUGCAUGCCGCCGGGCGCCAUGCCUGCAGGUCGACUCUAGAAAACAUG,binding signal,PUM1 PUF domain R7-RMR,2.46 log2 enrichment (interaction score)
GGCUAGAACUAGUGGAUCCCCCGGCGCCCGGCGGCUCGAGCCCGGGUAAGUGUAAAUUGUCUGCAUGCCGCCGGGCGCCAUGCCUGCAGGUCGACUCUAGAAAACAUG,binding signal,PUM1 PUF domain R1-NFH,3.4 log2 enrichment (interaction score)
same,binding signal,PUM1 PUF domain R1-YIR,4.41 log2 enrichment (interaction score)
GGCUAGAACUAGUGGAUCCCCCGGCGCCCGGCGGCUCGAGCCCGGGUAAGUGUAAAUAGUCUGCAUGCCGCCGGGCGCCAUGCCUGCAGGUCGACUCUAGAAAACAUG,binding signal,PUM1 PUF domain R5-RFS,2.61 log2 enrichment (interaction score)
same,binding signal,PUM1 PUF domain R1-YIR,3.77 log2 enrichment (interaction score)
same,binding signal,PUM1 PUF domain R6-KWV,6.02 log2 enrichment (interaction score)
same,binding signal,PUM1 PUF domain R6-HFT,3.78 log2 enrichment (interaction score)
same,binding signal,PUM1 PUF domain R6-SFC,4.7 log2 enrichment (interaction score)
same,binding signal,PUM1 PUF domain R3-GCR,0.62 log2 enrichment (interaction score)
same,binding signal,PUM1 PUF domain R4-ANG,0.25 log2 enrichment (interaction score)
same,binding signal,PUM1 PUF domain R8-RHQ,3.7 log2 enrichment (interaction score)
GGCUAGAACUAGUGGAUCCCCCGGCGCCCGGCGGCUCGAGCCCGGGUAAGUGUAAAUGGUCUGCAUGCCGCCGGGCGCCAUGCCUGCAGGUCGACUCUAGAAAACAUG,binding signal,PUM1 PUF domain R1-SGD,5.76 log2 enrichment (interaction score)
GGCUAGAACUAGUGGAUCCCCCGGCGCCCGGCGGCUCGAGCCCGGGUAAGUGUUAAUAGUCUGCAUGCCGCCGGGCGCCAUGCCUGCAGGUCGACUCUAGAAAACAUG,binding signal,PUM1 PUF domain R5-RFS,5.12 log2 enrichment (interaction score)
same,binding signal,PUM1 PUF domain R5-FHG,3.39 log2 enrichment (interaction score)
same,binding signal,PUM1 PUF domain R5-FNS,3.5 log2 enrichment (interaction score)
same,binding signal,PUM1 PUF domain R5-RNA,2.33 log2 enrichment (interaction score)
GGCUAGAACUAGUGGAUCCCCCGGCGCCCGGCGGCUCGAGCCCGGGUAAGUGUAAGUAGUCUGCAUGCCGCCGGGCGCCAUGCCUGCAGGUCGACUCUAGAAAACAUG,binding signal,PUM1 PUF domain R3-GCR,3.87 log2 enrichment (interaction score)
GGCUAGAACUAGUGGAUCCCCCGGCGCCCGGCGGCUCGAGCCCGGGUAAGUGUAUAUAGUCUGCAUGCCGCCGGGCGCCAUGCCUGCAGGUCGACUCUAGAAAACAUG,binding signal,PUM1 PUF domain R4-ANG,2.57 log2 enrichment (interaction score)
GGCUAGAACUAGUGGAUCCCCCGGCGCCCGGCGGCUCGAGCCCGGGUAAGUGUAAAUCGUCUGCAUGCCGCCGGGCGCCAUGCCUGCAGGUCGACUCUAGAAAACAUG,binding signal,PUM1 PUF domain R1-KQR,5.28 log2 enrichment (interaction score)
same,binding signal,PUM1 PUF domain R1-YIR,6.92 log2 enrichment (interaction score)
GGCUAGAACUAGUGGAUCCCCCGGCGCCCGGCGGCUCGAGCCCGGGUAAGUUUAAAUAGUCUGCAUGCCGCCGGGCGCCAUGCCUGCAGGUCGACUCUAGAAAACAUG,binding signal,PUM1 PUF domain R7-RMR,4.78 log2 enrichment (interaction score)
same,binding signal,PUM1 PUF domain R7-RTC,3.51 log2 enrichment (interaction score)
GGCUAGAACUAGUGGAUCCCCCGGCGCCCGGCGGCUCGAGCCCGGGUAAGUGUCAAUAGUCUGCAUGCCGCCGGGCGCCAUGCCUGCAGGUCGACUCUAGAAAACAUG,binding signal,PUM1 PUF domain R5-RFS,5.34 log2 enrichment (interaction score)
same,binding signal,PUM1 PUF domain R5-FHG,2.68 log2 enrichment (interaction score)
same,binding signal,PUM1 PUF domain R5-RNA,2.56 log2 enrichment (interaction score)
same,binding signal,PUM1 PUF domain R5-RQE,3.37 log2 enrichment (interaction score)
GGCUAGAACUAGUGGAUCCCCCGGCGCCCGGCGGCUCGAGCCCGGGUAAGUGUACAUAGUCUGCAUGCCGCCGGGCGCCAUGCCUGCAGGUCGACUCUAGAAAACAUG,binding signal,PUM1 PUF domain R4-GYV,7.46 log2 enrichment (interaction score)
same,binding signal,PUM1 PUF domain R4-ANG,3.65 log2 enrichment (interaction score)
GGCUAGAACUAGUGGAUCCCCCGGCGCCCGGCGGCUCGAGCCCGGGUAAGCGUAAAUAGUCUGCAUGCCGCCGGGCGCCAUGCCUGCAGGUCGACUCUAGAAAACAUG,binding signal,PUM1 PUF domain R8-LHK,3.29 log2 enrichment (interaction score)
same,binding signal,PUM1 PUF domain R8-RHQ,5.53 log2 enrichment (interaction score)
GGCUAGAACUAGUGGAUCCCCCGGCGCCCGGCGGCUCGAGCCCGGGUAAGUGUAAUUAGUCUGCAUGCCGCCGGGCGCCAUGCCUGCAGGUCGACUCUAGAAAACAUG,binding signal,PUM1 PUF domain R3-GCR,2.22 log2 enrichment (interaction score)
same,binding signal,PUM1 PUF domain R3-RNG,3.75 log2 enrichment (interaction score)

# — article PMC8384837, “Expanding the binding specificity for RNA recognition by a PUF domain”
